Where “and” joins values, the source holds several entries; their conditions need not be identical. Equal values may be shown once. Some compounds were tested as several samples or in several runs, with calls that do not always agree. Calls of active or inactive are those of the source. Rule for the calls: active = hit-call score of the fitted dose curve at least 0.9, where 1 is the maximum; inactive = score below 0.9.
How the values were obtained:
[1] = read-out: Matrix Metallopeptidase 9 (MMP9), MMP9 (gene 4318); experiment: BSK_BF4T_MMP9: BioMAP Diversity Plus: BF4T Assay for Matrix Metallopeptidase 9 (MMP9) Biomarker Activity (AID 2284276); settings: primary human bronchial epithelial cells with fibroblasts
Summary of the method: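 MMP-9 levels were measured by ELISA after 24 h exposure of bronchial epithelial cell/dermal fibroblast co-cultures, with DMSO as baseline. Parallel cultures were stained with 0.1% SRB after TCA fixation, read at 560 nm, to flag overt cytotoxicity.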

[2] = read-out: Interleukin-8 (IL8), CXCL8 (gene 3576); experiment: BSK_IMphg_IL8: BioMAP Diversity Plus: IMphg Assay for Interleukin-8 (IL8) Biomarker Activity (AID 2284277); settings: primary human endothelial cells with macrophages
Summary of the method: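 IL-8 levels were measured by ELISA 24 h after dosing in primary human venular endothelial cell–macrophage cultures, referenced to DMSO; parallel SRB staining monitored overt cytotoxicity.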

[3] = read-out: Intercellular Adhesion Molecule 1 (ICAM1), ICAM1 (gene 3383); experiment: BSK_BE3C_ICAM1: BioMAP Diversity Plus: BE3C Assay for Intercellular Adhesion Molecule 1 (ICAM1) Biomarker Activity (AID 2284278); settings: primary human bronchial epithelial cells
Experimental: BSK_BE3C is a cell-based, multiplexed-readout assay that uses bronchial epithelial cell, a human lung primary cell, with measurements taken at 24 hours after chemical dosing in a 96-well plate.BSK_BE3C_ICAM1 is an assay component measured in the BSK_BE3C assay. It measures ICAM-1 antibody related to regulation of gene expression using ELISA technology.Data from the assay component BSK_BE3C_ICAM1 was analyzed at the endpoint, BSK_BE3C_ICAM1, in the positive analysis fitting direction relative to DMSO as the negative control and baseline of activity. Using a type of binding reporter, gain or loss-of-signal activity can be used to understand protein changes. […]
The levels of cell surface (or secreted, indicated by the prefix "s") biomarker endpoints were measured by ELISA. Overt cytotoxicity to cells in confluent adherent cultures (all systems other than the BT system) was assessed by measuring total protein levels using sulforhodamine B (SRB) staining in parallel cultures at the time of biomarker measurements, indicated as SRB endpoints. For proliferation assays for adherent cell types, individual cell types are cultured at sub-confluence and relative cell numbers quantified by SRB staining at time points optimized for each system (48 h: 3C and CASM3C systems; 72 h: BT and HDF3CGF systems; 96 h: SAg system). […] Plates were read after 6 h.

[4] = read-out: Interferon-inducible T-cell alpha chemoattractant (ITAC), CXCL11 (gene 6373); experiment: BSK_BE3C_ITAC: BioMAP Diversity Plus: BE3C Assay for Interferon-inducible T-cell alpha chemoattractant (ITAC) Biomarker Activity (AID 2284279); settings: primary human bronchial epithelial cells
Summary of the method: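 The assay measures I-TAC levels by ELISA in human primary bronchial epithelial cell cultures 24 hours after chemical treatment. Values reflect signal increase over the DMSO baseline.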

[5] = read-out: Interleukin-8 (IL8), CXCL8 (gene 3576); experiment: BSK_BE3C_IL8: BioMAP Diversity Plus: BE3C Assay for Interleukin-8 (IL8) Biomarker Activity (AID 2284280); settings: primary human bronchial epithelial cells
Summary of the method: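 Primary human bronchial epithelial cells (BE3C system) were exposed to test chemical for 24 h, and IL-8 levels were then measured by ELISA. Activity was fitted in the positive (gain-of-signal) direction against a DMSO negative-control baseline.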

[6] = read-out: Epidermal growth factor receptor (EGFR), EGFR (gene 1956); experiment: BSK_BE3C_EGFR: BioMAP Diversity Plus: BE3C Assay for Epidermal growth factor receptor (EGFR) Biomarker Activity (AID 2284281); settings: primary human bronchial epithelial cells
Summary of the method: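 Human primary bronchial epithelial cells were exposed to compound for 24 h, and cell-surface EGFR was then quantified by ELISA. Activity was fitted in the positive direction against the DMSO vehicle baseline.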

KRT18 (gene 3875) = experiment: BSK_BE3C_Keratin818: BioMAP Diversity Plus: BE3C Assay for Keratin 818 Biomarker Activity (AID 2284282); settings: primary human bronchial epithelial cells
Summary of the method: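 In this multiplexed primary-cell system, bronchial epithelial cells were dosed and harvested at 24 h. Keratin 8/18 was determined by ELISA and analysed for increases over DMSO controls.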

[7] = read-out: Matrix Metallopeptidase 9 (MMP9), MMP9 (gene 4318); experiment: BSK_BE3C_MMP9: BioMAP Diversity Plus: BE3C Assay for Matrix Metallopeptidase 9 (MMP9) Biomarker Activity (AID 2284283); settings: primary human bronchial epithelial cells
Summary of the method: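 Human primary bronchial epithelial cells in the BE3C system were dosed with compound for 24 h. MMP-9 was measured by ELISA, and the positive-direction response was fitted relative to DMSO as baseline. Parallel SRB staining gauged cytotoxicity.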

[8] = read-out: Plasminogen activator inhibitor-1 (PAI1), SERPINE1 (gene 5054); experiment: BSK_CASM3C_PAI1: BioMAP Diversity Plus: CASM3C Assay for Plasminogen activator inhibitor-1 (PAI1) Biomarker Activity (AID 2284284); settings: primary human coronary artery smooth muscle cells;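 note: PAI-1 protein level measured by ELISA 24 h after dosing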
[9] = read-out: Monocyte Chemoattractant Protein-1 (MCP1), CCL2 (gene 6347); experiment: BSK_hDFCGF_MCP1: BioMAP Diversity Plus: hDFCGF Assay for Monocyte Chemoattractant Protein-1 (MCP1) Biomarker Activity (AID 2284285); settings: primary human foreskin fibroblasts
Summary of the method: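 MCP-1 ELISA readout was taken 24 hours after dosing primary human dermal fibroblasts in the hDFCGF system, with DMSO as baseline. Parallel sulforhodamine B staining of total protein tracked overt cytotoxicity.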

Measured: AC50

CCNS(=O)(=O)C(F)(F)C(F)(F)C(F)(F)C(F)(F)C(F)(F)C(F)(F)C(F)(F)C(F)(F)F
inactive: [3] | [8]
active: [1] 30 µM and 39.9 µM | [2] 21.3 µM and 27.2 µM | [3] 40.3 µM | [4] 40 µM and 35.2 µM | [5] 16.4 µM and 22.6 µM | [6] 38.2 µM and 23.3 µM | KRT18 (gene 3875) 21.5 µM and 21.8 µM | [7] 30 µM and 18.5 µM | [9] 49.3 µM and 46.9 µM
